Source: PubChem BioAssay (NCATS)
Inconclusive results are not listed. Some of the results follow. Activity calls are given as the source filed them. Unless noted, calls come from the whole dose curve; as a rule, active = well fitted curve in the direction sought with a large enough effect; inconclusive = small, poorly fitted or top-dose-only effect, or another doubt; inactive = no such curve, though single readings can be large; an effect the other way counts as inactive or inconclusive.

Experiments:
[1] = target: Tumor susceptibility gene 101 protein (Homo sapiens) (UniProt Q99816); experiment: qHTS Assay for Iinhibitors of HIV-1 Budding by Blocking the Interaction of PTAP/TSG101: Hit Validation (AID 651600); note: nearly all actives have a fitted effect of over 70% in size; note: potency is the fitted concentration of half-maximal effect; for activity change, negative = inhibition: % is set by controls: 0 for no effect and ±100 for the full control effect
How it was run: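 FITC-PTAP peptide (50 nM final) binding to Tsg101 binding domain (10 uM final) was measured by polarization after 20 min at r.t. with compounds, in 10 mM HEPES pH 7.5 buffer with 0.15 M NaCl and 0.01% Tween 20.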

[2] = target: Rap guanine nucleotide exchange factor 3 (Homo sapiens) (UniProt O95398); experiment: Confirmatory qHTS for antagonist of cAMP-regulated guanine nucleotide exchange factor 3 (EPAC1) (AID 1645880); conditions: EPAC1 Rap1B-BODIPY-GDP exchange, fluorescence; activity, negative = inhibition: at 115 µM (top of the series); note: nearly all actives have a fitted effect of over 55% in size; note: potency is the fitted concentration of half-maximal effect;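 for activity, negative = inhibition: plate controls were DMSO only for no effect and full effect of the ATA control for full effect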
How it was run: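 Nucleotide exchange uses 100 nM EPAC1, 250 nM RAP1B-BODIPY-GDP and 50 uM GDP, with compounds in a concentration-titration series. After 5 min at room temperature, fluorescence (480 nm ex/540 nm em) is read every 5 min for 30 min. Data are normalized to control ATA and DMSO.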

[3] = target: Rap guanine nucleotide exchange factor 3 (Homo sapiens) (UniProt O95398); experiment: Confirmatory qHTS for agonist of cAMP-regulated guanine nucleotide exchange factor 3 (EPAC1) (AID 1645881); note: nearly all actives have a fitted effect of over 75% in size; note: potency is the fitted concentration of half-maximal effect;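 for activation: EPAC1 catalysed release of BODIPY-GDP from Rap1B seen as fluorescence loss; 100% = effect of cAMP agonist control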
[4] = target: Rap guanine nucleotide exchange factor 4 (Homo sapiens) (UniProt Q8WZA2); experiment: Confirmatory qHTS for agonist of cAMP-regulated guanine nucleotide exchange factor 4 (EPAC2) (AID 1645884);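 note: nucleotide exchange releases bodipy-GDP from Rap1 and this lowers its fluorescence; nearly all actives have a fitted effect of over 65% in size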; note: potency is the fitted concentration of half-maximal effect
[5] = target: Rap guanine nucleotide exchange factor 4 (Homo sapiens) (UniProt Q8WZA2); experiment: Confirmatory qHTS for antagonist of cAMP-regulated guanine nucleotide exchange factor 4 (EPAC2) (AID 1645885); note: nearly all actives have a fitted effect of over 25% in size; note: potency is the fitted concentration of half-maximal effect; for activity change, negative = inhibition: % is set by controls: 0 for no effect and ±100 for the full control effect
[6] = target: Rap guanine nucleotide exchange factor 3 (Homo sapiens) (UniProt O95398); experiment: Counterscreen qHTS for antagonist of cAMP-regulated guanine nucleotide exchange factor 3 (EPAC1) (AID 1645888);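 note: fluorescence loss as bound BODIPY-GDP is released from Rap1B; % of control where 0% means no effect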
How it was run: (§1)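 Rap1B-BODIPY-GDP 250 nM + GDP 50 uM; cpds 7-pt, final 9.74 nM–152 uM (activator mode) or from 7.32 nM upwards (inhibitor mode); RT; FI 480/540 nm at 5 and 30 min, then ± cAMP, reread.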

[7] = AP1 Signaling Pathway (AID 357; active = well fitted curve in either direction with a large enough effect, not every such curve was filed as active; note: % is set by controls: 0 for no effect and ±100 for the full control effect); conditions: ME-180 AP-1-bla reporter, EGF-induced, beta-lactamase ratio, 5 h; at 7.69 µM (top of the series) unless noted
How it was run: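 ME-180 cells with beta-lactamase reporter under AP-1 response element, stimulated with EC50 EGF; compounds tested in titration series, 5 h at 37 °C. CCF4 substrate added 2.5 h at room temperature; 460/530 nm emission ratio gave %activity and AC50.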

[8] = Stat Signaling Pathway (AID 446; active = well fitted curve in either direction with a large enough effect, not every such curve was filed as active;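 note: ME-180 cervical cancer cells given 40 pM IL-6 alongside compound; SIE-controlled beta-lactamase reporter measured as 460/530 nm FRET emission ratio; % is set by controls: 0 for no effect and ±100 for the full control effect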)
How it was run: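 IL-6/STAT signaling read in ME-180 cells via an SIE beta-lactamase reporter. Stimulus was 40 pM IL-6 (its AC50) for 5 hrs, so both activation and inhibition register.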

[9] = target: Glucocorticoid receptor (Homo sapiens) (UniProt P04150); experiment: GR-GFP Redistribution (AID 450;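 active = compounds whose dose series gives a full or clear partial fitted curve of increased nuclear translocation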; note: potency is the fitted concentration of half-maximal effect); conditions: U2OS GR-GFP nuclear translocation, laser cytometry, 2 h
[10] = qHTS Assay for Identification of Small Molecule Agonists for Hypoxia Response Element Signaling Pathway (AID 914; active = well fitted activation curve with a large enough effect in the signal ratio, with a control signal flat, not every such curve was filed as active; the % refers to the signal ratio; note: potency is the fitted concentration of half-maximal effect); conditions: ME-180 (cervical carcinoma) HRE-bla reporter, beta-lactamase ratio, CoCl2, 17 h; activation: stronger effect = higher value
How it was run: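 Compounds in a titration series were added to ME-180 reporter cells alongside an EC50 level of CoCl2. After 17 hours, beta-lactamase activity was read as the 460nm/530nm emission ratio of CCF4, giving AC50 values.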

[11] = target: Rap guanine nucleotide exchange factor 3 (Homo sapiens) (UniProt O95398); experiment: Counterscreen qHTS for agonist of cAMP-regulated guanine nucleotide exchange factor 3 (EPAC1) (AID 1645889); note: nearly all actives have a fitted effect of over 40% in size; note: potency is the fitted concentration of half-maximal effect; for activation: % of control where 0% means no effect
How it was run: as §1

[12] = target: DNA polymerase iota (Homo sapiens) (UniProt Q9UNA4); experiment: qHTS for Inhibitors of Polymerase Iota: Confirmatory Assay for Cherry-picked Compounds (AID 720496); conditions: Pol iota primer extension, TAMRA/BHQ fluorescence; note: potency is the fitted concentration of half-maximal effect
How it was run: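 Read-out is TAMRA fluorescence (525 nm excitation, 598 nm emission) at 0 and 10 min. It reflects strand displacement from a BHQ-2-quenched template by 10 nM Pol iota, with 50 nM final substrate after 15 min compound preincubation.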

Sequence of Rap guanine nucleotide exchange factor 3 (Homo sapiens) (O95398 whole entry, looked up): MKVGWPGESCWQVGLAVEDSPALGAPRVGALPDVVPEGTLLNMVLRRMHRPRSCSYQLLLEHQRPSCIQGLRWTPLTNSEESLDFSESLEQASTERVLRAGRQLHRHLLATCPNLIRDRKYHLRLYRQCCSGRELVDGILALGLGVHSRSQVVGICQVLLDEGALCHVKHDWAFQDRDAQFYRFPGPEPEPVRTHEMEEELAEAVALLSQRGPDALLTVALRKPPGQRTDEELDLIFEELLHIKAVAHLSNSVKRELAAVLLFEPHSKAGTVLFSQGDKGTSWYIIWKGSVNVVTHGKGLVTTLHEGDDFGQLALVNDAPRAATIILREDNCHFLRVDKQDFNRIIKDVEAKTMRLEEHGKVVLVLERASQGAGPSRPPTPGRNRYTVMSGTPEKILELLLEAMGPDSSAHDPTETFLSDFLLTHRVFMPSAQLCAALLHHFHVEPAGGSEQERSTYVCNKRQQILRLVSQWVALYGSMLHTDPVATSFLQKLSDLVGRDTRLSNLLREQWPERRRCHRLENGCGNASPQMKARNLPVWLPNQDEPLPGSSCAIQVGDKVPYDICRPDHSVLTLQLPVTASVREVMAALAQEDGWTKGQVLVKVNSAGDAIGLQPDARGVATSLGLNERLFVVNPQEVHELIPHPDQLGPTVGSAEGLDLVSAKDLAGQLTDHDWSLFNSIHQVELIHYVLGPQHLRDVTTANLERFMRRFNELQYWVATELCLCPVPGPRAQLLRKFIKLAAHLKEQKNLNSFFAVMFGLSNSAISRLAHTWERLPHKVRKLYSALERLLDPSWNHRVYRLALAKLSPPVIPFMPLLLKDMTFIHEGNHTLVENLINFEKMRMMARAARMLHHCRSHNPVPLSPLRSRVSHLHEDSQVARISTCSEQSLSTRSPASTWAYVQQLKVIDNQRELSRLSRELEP
Sequence of Rap guanine nucleotide exchange factor 4 (Homo sapiens) (Q8WZA2 whole entry, looked up): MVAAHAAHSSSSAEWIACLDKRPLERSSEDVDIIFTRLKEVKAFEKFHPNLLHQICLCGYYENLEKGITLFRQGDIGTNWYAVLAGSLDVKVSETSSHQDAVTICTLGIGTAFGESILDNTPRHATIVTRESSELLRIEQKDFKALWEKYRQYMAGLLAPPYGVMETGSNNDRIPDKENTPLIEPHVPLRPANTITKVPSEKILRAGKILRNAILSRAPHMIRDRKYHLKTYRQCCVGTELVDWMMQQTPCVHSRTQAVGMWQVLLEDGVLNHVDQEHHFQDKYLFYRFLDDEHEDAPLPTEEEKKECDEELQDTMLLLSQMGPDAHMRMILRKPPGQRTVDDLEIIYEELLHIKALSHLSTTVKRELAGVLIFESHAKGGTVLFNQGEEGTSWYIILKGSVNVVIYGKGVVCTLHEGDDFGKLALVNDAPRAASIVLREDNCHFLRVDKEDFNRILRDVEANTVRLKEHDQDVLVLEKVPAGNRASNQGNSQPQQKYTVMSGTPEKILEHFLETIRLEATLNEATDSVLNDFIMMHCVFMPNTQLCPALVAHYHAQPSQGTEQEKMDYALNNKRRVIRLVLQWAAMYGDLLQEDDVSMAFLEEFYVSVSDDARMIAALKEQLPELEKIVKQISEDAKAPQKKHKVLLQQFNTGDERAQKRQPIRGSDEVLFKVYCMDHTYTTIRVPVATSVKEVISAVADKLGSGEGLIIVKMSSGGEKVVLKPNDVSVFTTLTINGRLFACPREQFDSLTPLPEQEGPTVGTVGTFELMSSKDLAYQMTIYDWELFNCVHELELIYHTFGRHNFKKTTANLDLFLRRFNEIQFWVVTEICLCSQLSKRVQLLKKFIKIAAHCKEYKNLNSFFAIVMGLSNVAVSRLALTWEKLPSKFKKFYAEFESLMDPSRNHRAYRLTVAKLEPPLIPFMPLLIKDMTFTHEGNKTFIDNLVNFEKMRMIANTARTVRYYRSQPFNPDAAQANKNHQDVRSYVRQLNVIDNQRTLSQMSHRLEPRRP
Sequence of Tumor susceptibility gene 101 protein (Homo sapiens) (Q99816 whole entry, looked up, the tested form may be a part): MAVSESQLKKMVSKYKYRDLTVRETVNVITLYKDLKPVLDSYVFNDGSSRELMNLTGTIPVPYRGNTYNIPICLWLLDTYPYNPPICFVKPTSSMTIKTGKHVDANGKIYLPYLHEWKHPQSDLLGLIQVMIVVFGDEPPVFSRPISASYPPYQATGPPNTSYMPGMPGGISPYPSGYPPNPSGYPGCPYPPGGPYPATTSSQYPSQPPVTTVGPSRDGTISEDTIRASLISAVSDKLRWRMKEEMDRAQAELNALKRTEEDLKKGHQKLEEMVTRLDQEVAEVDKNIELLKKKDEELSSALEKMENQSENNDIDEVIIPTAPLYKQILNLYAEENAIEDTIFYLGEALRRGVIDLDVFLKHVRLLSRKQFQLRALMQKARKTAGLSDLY
Sequence of Glucocorticoid receptor (Homo sapiens) (P04150 whole entry, looked up): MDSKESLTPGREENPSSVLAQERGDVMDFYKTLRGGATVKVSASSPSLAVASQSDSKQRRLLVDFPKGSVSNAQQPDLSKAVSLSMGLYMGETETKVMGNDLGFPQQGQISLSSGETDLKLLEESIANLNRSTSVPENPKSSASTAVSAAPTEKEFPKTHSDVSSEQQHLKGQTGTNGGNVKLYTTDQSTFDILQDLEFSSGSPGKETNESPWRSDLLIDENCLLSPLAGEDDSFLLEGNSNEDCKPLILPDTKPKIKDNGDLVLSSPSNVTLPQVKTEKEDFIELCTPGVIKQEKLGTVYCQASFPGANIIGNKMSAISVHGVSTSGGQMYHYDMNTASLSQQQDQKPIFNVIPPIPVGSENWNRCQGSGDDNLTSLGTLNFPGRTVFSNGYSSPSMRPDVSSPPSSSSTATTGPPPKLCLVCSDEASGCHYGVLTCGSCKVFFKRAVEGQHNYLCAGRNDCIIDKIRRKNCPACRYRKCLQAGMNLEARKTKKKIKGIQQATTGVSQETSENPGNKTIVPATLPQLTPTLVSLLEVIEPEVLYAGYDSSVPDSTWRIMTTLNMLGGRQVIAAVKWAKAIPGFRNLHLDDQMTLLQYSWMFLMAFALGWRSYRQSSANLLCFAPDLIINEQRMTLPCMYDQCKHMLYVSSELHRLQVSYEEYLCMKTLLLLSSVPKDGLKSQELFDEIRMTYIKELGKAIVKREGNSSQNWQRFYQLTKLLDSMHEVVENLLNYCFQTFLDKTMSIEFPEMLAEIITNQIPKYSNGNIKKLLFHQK
Sequence of DNA polymerase iota (Homo sapiens) (Q9UNA4 whole entry, looked up): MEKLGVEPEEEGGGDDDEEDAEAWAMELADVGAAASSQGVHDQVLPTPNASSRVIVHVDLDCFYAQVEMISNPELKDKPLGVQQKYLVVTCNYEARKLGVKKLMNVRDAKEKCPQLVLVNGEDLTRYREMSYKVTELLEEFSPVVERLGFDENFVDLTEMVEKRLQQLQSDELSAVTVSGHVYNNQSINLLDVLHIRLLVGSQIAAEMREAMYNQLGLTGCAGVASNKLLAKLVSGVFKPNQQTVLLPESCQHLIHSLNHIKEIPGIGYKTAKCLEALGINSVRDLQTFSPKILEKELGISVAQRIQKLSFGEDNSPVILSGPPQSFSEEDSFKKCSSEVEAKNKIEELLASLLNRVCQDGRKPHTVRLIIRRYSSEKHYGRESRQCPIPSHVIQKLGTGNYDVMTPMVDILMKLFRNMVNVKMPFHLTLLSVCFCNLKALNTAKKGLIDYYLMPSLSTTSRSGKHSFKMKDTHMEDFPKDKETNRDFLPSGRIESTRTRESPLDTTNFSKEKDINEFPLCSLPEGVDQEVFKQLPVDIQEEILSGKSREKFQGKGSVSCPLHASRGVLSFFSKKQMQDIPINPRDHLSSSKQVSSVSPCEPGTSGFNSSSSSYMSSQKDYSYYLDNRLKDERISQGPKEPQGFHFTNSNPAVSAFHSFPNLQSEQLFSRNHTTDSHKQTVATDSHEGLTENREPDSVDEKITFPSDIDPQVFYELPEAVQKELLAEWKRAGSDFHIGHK

COc1ccc2nc3ccccc3nc2c1NC(=O)c1ccc(Cl)cc1Cl
active: Potency [3] 100 µM | Potency [4] 100 µM
inactive: Potency [1] | Potency [2] | Potency [5] | Potency [6]

CCCCCCc1cc2cc(C(=O)NC)c(=N)oc2cc1O
inactive: activity change, negative = inhibition [7] -13% [at 17.2 µM] | outcome [8] | Potency [9] > 20.6 µM | Potency [2] | Potency [5] | Potency [6]
active: Potency [10] 3.98 µM | Potency [3] 89.1 µM | Potency [4] 100 µM

Cn1c(=O)c(N)c2c3c(c(Br)ccc31)C(=O)c1ccccc1-2
inactive: Potency [3] | Potency [4] | Potency [6] | Potency [11]
active: Potency [1] 1.63 µM | Potency [2] 26.9 µM | Potency [5] 26.9 µM

Cc1cc(C=C2C(=O)c3ccccc3C2=O)c(C)n1-c1ccc(Cl)cc1
inactive: Potency [1] | Potency [2] | Potency [3] | activation [4] 3.84% [at 17.1 µM, percent relative to cAMP agonist control] | Potency [5] | activity change, negative = inhibition [6] -26.7% [at 30.8 µM] | activation [11] 7.12% [at 30.8 µM]

COc1ccc2nc3ccccc3[n+]([O-])c2c1
inactive: Potency [2] | activation [4] 14% [at 17.1 µM, percent relative to cAMP agonist control] | Potency [5] | activity change, negative = inhibition [6] 32.7% [at 30.8 µM]
active: Potency [1] 18.3 µM | Potency [3] 79.4 µM

N#CC(C(=O)OC1CCCCC1)c1nc2ccccc2nc1N1CCOCC1 (stereo unspecified)
active: Potency [1] 10.3 µM
inactive: Potency [2] | Potency [3] | activation [4] -10.2% [at 17.1 µM, percent relative to cAMP agonist control] | Potency [5] | activity change, negative = inhibition [6] -21.8% [at 30.8 µM] | activation [11] -0.592% [at 30.8 µM]

O=C1c2cccc3c(O)ccc(c23)C(=O)N1c1ccc(Cl)cc1
active: Potency [1] 4.11 µM | Potency [3] 112 µM | Potency [4] 112 µM | Potency [5] 84.9 µM | Potency [11] 39.8 µM
inactive: Potency [2] | Potency [6]

COc1ccc(S(=O)(=O)/N=C2\C=C(NS(=O)(=O)c3ccccc3)C(=O)c3ccccc32)cc1
active: Potency [12] 67 µM | Potency [2] 8.49 µM | Potency [3] 50.1 µM | Potency [4] 100 µM | Potency [5] 10.7 µM
inactive: Potency [6] | Potency [11]
